# Results published in PubChem BioAssay (NCI).
# The panel holds about 79,000 compounds, 15% with a hit somewhere; the sample as a whole holds those more often. The source made the active and inactive calls. Rule as the data show it: active = growth inhibition above about 70%; inactive = the rest.
# Test: NCI Yeast Anticancer Drug Screen. Data for the sgs1 mgt1 strain (AID 161);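 also: 0% = growth of cultures given vehicle only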
# Details: S. cerevisiae sgs1 mgt1 strain, at 50.0 µM, active compounds read high
# Outline: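 Growth of a repair-deficient yeast mutant was monitored after compound treatment and expressed as inhibition relative to vehicle-treated cultures.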
row,Compound,growth inhibition
1,O=[N+]([O-])c1cc(F)c(Sc2cc(Br)c([N+](=O)[O-])cc2F)cc1Br,3.05% (inactive)
2,C=CS(=O)(=O)c1ccc(C)cc1,81.4% (active)
3,NC(CSSCC(N)C(=O)Nc1ccc2ccccc2c1)C(=O)Nc1ccc2ccccc2c1 (stereo not given),91.7% (active)
4,COc1ccc(C2=CCC3C4CC=C5CC(O)CCC5(C)C4CCC23C)s1 (stereo not given),59.6% (inactive)
5,O=C(O)COc1ccccc1C(=O)O,-1.95% (inactive)
6,O=[N+]([O-])c1ccc(NNS(=O)(=O)c2ccccc2)c([N+](=O)[O-])c1,10.3% (inactive)
7,CCOc1nc(N)nc(C)c1N=Nc1ccc(Cl)cc1,91.9% (active)
8,Nc1ccc2c(c1)CCc1ccccc1-2,89.8% (active)
9,O=c1c2cc3c(cc2c2cccc4c2n1CCC4)OCO3,25.4% (inactive)
10,O=C(COc1ccc(Br)cc1Br)N1N=C(c2ccc([N+](=O)[O-])o2)CC1(O)c1ccccc1 (stereo not given),70.7% (active)
11,Nc1cc(Br)cc2c1[nH]c1ccc(Br)cc12,98.1% (active)
12,Clc1ccccc1CCc1cc(-c2ccccc2)n[nH]1,95.6% (active)
13,O=C(CSc1nnc(-c2ccc(N=Cc3ccc(Cl)cc3)cc2)o1)Nc1ccccc1Cl,6.25% (inactive)
14,COC(=O)CCCCC(=O)N(C(C)C)C(C)C,-19.8% (inactive)
15,CCc1ccccc1NC(=O)C(=O)CC(=O)c1ccc(Cl)s1,6.85% (inactive)
16,CCNC(=S)N/N=C/c1ccccn1,78.2% (active)
17,[N-]=[N+]=Nc1c(C=O)c(=O)n(-c2ccccc2)c2ccccc12,79% (active)
18,COc1cc2c(c(O)c1C)C(=O)C(Cl)=CC2=O,99.3% (active)
19,O=c1[nH]c(=O)c2cc([N+](=O)[O-])cc([N+](=O)[O-])c2[nH]1,54.9% (inactive)
20,CCOC(=O)NC(=S)Nc1ccsc1,11% (inactive)

row,Compound,growth inhibition
1,O=C(/C(O)=C(\O)C(=O)N(C1CCCCC1)C1CCCCC1)N(C1CCCCC1)C1CCCCC1,96.8% (active)
2,Nc1nccc2c1ncn2C1C=C(CO)C(O)C1O (stereo not given),54.5% (inactive)
3,NC(=Nc1ccccc1)c1ccc2c(c1)c1c(n2Cc2ccccc2)CCCC1,99.6% (active)
4,CC/C(=C(/CC)c1ccc(O)cc1)c1ccc([O-])cc1.CC/C(=C(/CC)c1ccc(O)cc1)c1ccc([O-])cc1.O=C([CH-]C(=O)c1ccccc1)c1ccccc1.O=C([CH-]C(=O)c1ccccc1)c1ccccc1.[Ti+4],92.8% (active)
5,CC(=O)c1c(O)c2ccc(Cl)cc2[nH]c1=O,83.2% (active)
6,CCOC(=O)c1cnccc1CC1(C#N)c2ccccc2C=CN1C(=O)c1ccccc1 (stereo not given),93.2% (active)
7,O=c1cc(-c2ccccc2)oc(-c2ccccc2)c1,11% (inactive)
8,CCCCCC/C=C\C=O,64% (inactive)
9,O=C1NC(=O)C(c2ccccc2)(c2ccccc2)C2CC3c4[nH]c5ccccc5c4CCN3CC12 (stereo not given),56% (inactive)
10,Nc1ccc(-c2ccc(N)cc2S(=O)(=O)O)c(S(=O)(=O)O)c1,-5.9% (inactive)
11,Oc1ccc2ccccc2c1/C=N\Sc1ccccc1,98.5% (active)
12,CCCC(C)c1ccc(O)cc1 (stereo not given),51.7% (inactive)
13,CCOC(=O)/C(=C\c1ccc(Cl)cc1)C(C)=O,93.3% (active)
14,O=C(O)C(SC1=NNC2(C(=O)N1)c1ccccc1-c1ccccc12)SC1=NNC2(C(=O)N1)c1ccccc1-c1ccccc12,97.4% (active)
15,Cc1sc(Cc2ccccc2)nc1-c1ccc(N=Cc2ccc(N(CCOS(C)(=O)=O)CCOS(C)(=O)=O)cc2)cc1,96.5% (active)
16,CCCCc1ccc(Nc2nc(N)c3[nH]cnc3n2)cc1,36.1% (inactive)
17,O=C(c1c(F)c(F)c(F)c(F)c1F)n1c(=S)n(C(=O)c2c(F)c(F)c(F)c(F)c2F)c2ccccc21,62.3% (inactive)
18,Cc1ccnc2sc3ccccc3c(=O)c12,80.6% (active)
19,O=[N+]([O-])c1ccc2c(c1)CCc1ccccc1-2,76.6% (active)
20,NNc1ccc(Br)cc1,92.7% (active)

# Test: NCI Yeast Anticancer Drug Screen. Data for the cln2 rad14 strain (AID 165);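 also: 0% = growth equal to vehicle treated cultures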
# Details: S. cerevisiae cln2 rad14 strain, at 5.0 µM (retest, dose inferred, filed as 0.5), active compounds read high
# Outline: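 Yeast strain cln2 rad14, bearing defects in cell cycle control and DNA repair, serves as the test system; values reflect growth inhibition compared with vehicle.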
row,Compound,growth inhibition
1,O=[N+]([O-])c1cc(F)c(Sc2cc(Br)c([N+](=O)[O-])cc2F)cc1Br,1% (inactive)
2,C=CS(=O)(=O)c1ccc(C)cc1,5% (inactive)
3,NC(CSSCC(N)C(=O)Nc1ccc2ccccc2c1)C(=O)Nc1ccc2ccccc2c1 (stereo not given),21% (inactive)
4,COc1ccc(C2=CCC3C4CC=C5CC(O)CCC5(C)C4CCC23C)s1 (stereo not given),-3% (inactive)
5,O=C(O)COc1ccccc1C(=O)O,-2% (inactive)
6,O=[N+]([O-])c1ccc(NNS(=O)(=O)c2ccccc2)c([N+](=O)[O-])c1,-33% (inactive)
7,CCOc1nc(N)nc(C)c1N=Nc1ccc(Cl)cc1,-5% (inactive)
8,Nc1ccc2c(c1)CCc1ccccc1-2,-5% (inactive)
9,O=c1c2cc3c(cc2c2cccc4c2n1CCC4)OCO3,-3% (inactive)
10,O=C(COc1ccc(Br)cc1Br)N1N=C(c2ccc([N+](=O)[O-])o2)CC1(O)c1ccccc1 (stereo not given),0% (inactive)
11,Nc1cc(Br)cc2c1[nH]c1ccc(Br)cc12,3% (inactive)
12,Clc1ccccc1CCc1cc(-c2ccccc2)n[nH]1,-13% (inactive)
13,O=C(CSc1nnc(-c2ccc(N=Cc3ccc(Cl)cc3)cc2)o1)Nc1ccccc1Cl,14% (inactive)
14,COC(=O)CCCCC(=O)N(C(C)C)C(C)C,-2% (inactive)
15,CCc1ccccc1NC(=O)C(=O)CC(=O)c1ccc(Cl)s1,-2% (inactive)
16,CCNC(=S)N/N=C/c1ccccn1,-21% (inactive)
17,[N-]=[N+]=Nc1c(C=O)c(=O)n(-c2ccccc2)c2ccccc12,0% (inactive)
18,COc1cc2c(c(O)c1C)C(=O)C(Cl)=CC2=O,98% (active)
19,O=c1[nH]c(=O)c2cc([N+](=O)[O-])cc([N+](=O)[O-])c2[nH]1,-3% (inactive)
20,CCOC(=O)NC(=S)Nc1ccsc1,0% (inactive)

row,Compound,growth inhibition
1,O=C(/C(O)=C(\O)C(=O)N(C1CCCCC1)C1CCCCC1)N(C1CCCCC1)C1CCCCC1,-4% (inactive)
2,Nc1nccc2c1ncn2C1C=C(CO)C(O)C1O (stereo not given),0% (inactive)
3,NC(=Nc1ccccc1)c1ccc2c(c1)c1c(n2Cc2ccccc2)CCCC1,-5% (inactive)
4,CC/C(=C(/CC)c1ccc(O)cc1)c1ccc([O-])cc1.CC/C(=C(/CC)c1ccc(O)cc1)c1ccc([O-])cc1.O=C([CH-]C(=O)c1ccccc1)c1ccccc1.O=C([CH-]C(=O)c1ccccc1)c1ccccc1.[Ti+4],56% (inactive)
5,CC(=O)c1c(O)c2ccc(Cl)cc2[nH]c1=O,25% (inactive)
6,CCOC(=O)c1cnccc1CC1(C#N)c2ccccc2C=CN1C(=O)c1ccccc1 (stereo not given),-7% (inactive)
7,O=c1cc(-c2ccccc2)oc(-c2ccccc2)c1,-68% (inactive)
8,CCCCCC/C=C\C=O,-6% (inactive)
9,O=C1NC(=O)C(c2ccccc2)(c2ccccc2)C2CC3c4[nH]c5ccccc5c4CCN3CC12 (stereo not given),6% (inactive)
10,Nc1ccc(-c2ccc(N)cc2S(=O)(=O)O)c(S(=O)(=O)O)c1,-2% (inactive)
11,Oc1ccc2ccccc2c1/C=N\Sc1ccccc1,7% (inactive)
12,CCCC(C)c1ccc(O)cc1 (stereo not given),4% (inactive)
13,CCOC(=O)/C(=C\c1ccc(Cl)cc1)C(C)=O,29% (inactive)
14,O=C(O)C(SC1=NNC2(C(=O)N1)c1ccccc1-c1ccccc12)SC1=NNC2(C(=O)N1)c1ccccc1-c1ccccc12,4% (inactive)
15,Cc1sc(Cc2ccccc2)nc1-c1ccc(N=Cc2ccc(N(CCOS(C)(=O)=O)CCOS(C)(=O)=O)cc2)cc1,38% (inactive)
16,CCCCc1ccc(Nc2nc(N)c3[nH]cnc3n2)cc1,21% (inactive)
17,O=C(c1c(F)c(F)c(F)c(F)c1F)n1c(=S)n(C(=O)c2c(F)c(F)c(F)c(F)c2F)c2ccccc21,-2% (inactive)
18,Cc1ccnc2sc3ccccc3c(=O)c12,4% (inactive)
19,O=[N+]([O-])c1ccc2c(c1)CCc1ccccc1-2,-1% (inactive)
20,NNc1ccc(Br)cc1,47% (inactive)
